Counter-ions that a name gives are not always drawn.

The experiment has as its system Danio rerio larvae (5 dpf). Put plainly: excitability (activity period 17 minus period 16, 1-s interval sound) minus DMSO control (percentage points); higher = more acoustic excitability than DMSO larvae. The conditions noted are these: 10 µM; exposure time: 3 h pre-incubation + 3 h imaging. The method, then:
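Wild-type 5 dpf zebrafish larvae (n=48 per drug, 96-well plates, 28.5 °C) were exposed to Tocris FDA-approved library compounds at 10 µM (0.1% DMSO) for 3 h before and 3 h during imaging. Images were taken every 6 s during visual (moving coloured lines) and acoustic stimuli, and larvae were tracked with the DeepLabCut-based Z-LaP Tracker. Each behavioural measure is the treated-group mean minus the DMSO vehicle control mean (n=844), in percentage points. This mapping covers compounds with 4-character plate codes.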
In the case of `CN/C(=N\CCSCc1nc[nH]c1C)NC#N` [Cimetidine], the excitability was -2.33. To `N#Cc1ccc(C(c2ccc(C#N)cc2)n2cncn2)cc1` [Letrozole] belongs 0.318; to `Cc1ccc(N(CC2=NCCN2)c2cccc(O)c2)cc1` [Phentolamine Mesylate], 15.6; to `CCCCC(=O)N(Cc1ccc(-c2ccccc2-c2nnn[nH]2)cc1)[C@H](C(=O)O)C(C)C` [Valsartan], -1.67.

With `Nc1nc(NC2CC2)c2ncn([C@H]3C=C[C@@H](CO)C3)c2n1` [Abacavir hemisulfate], the excitability was 0.611.

Regarding `Cc1ccc(NC(=O)c2ccc(CN3CCN(C)CC3)cc2)cc1Nc1nccc(-c2cccnc2)n1` [Imatinib mesylate], the excitability turned out to be 13.3. The figure for `O=c1[nH]c(=O)n([C@H]2C[C@H](O)[C@@H](CO)O2)cc1C(F)(F)F` [Trifluorothymidine] is 4.38; for `Nc1ncn([C@@H]2O[C@H](CO)[C@@H](O)[C@H]2O)c(=O)n1` [5-Azacytidine] it is -2.47. In the case of `O=C(O)c1cc(/N=N/c2ccc(S(=O)(=O)Nc3ccccn3)cc2)ccc1O` [Sulfasalazine], the excitability was 0.715. As for `CCOC(=O)N1CCC(=C2c3ccc(Cl)cc3CCc3cccnc32)CC1` [Loratidine], the excitability is -3.25. Turning to `OC(CNCC(O)C1CCc2cc(F)ccc2O1)C1CCc2cc(F)ccc2O1` (stereo not given) [Nebivolol hydrochloride], the excitability was determined as 12.7. The figure for `Cn1nnc2c(C(N)=O)ncn2c1=O` [Temozolomide] is 0.618; for `COc1c(C)c2c(c(O)c1C/C=C(\C)CCC(=O)OCCN1CCOCC1)C(=O)OC2` [Mycophenolate mofetil] it is 4.14.

With `COc1ccc(Cl)cc1C(=O)NCCc1ccc(S(=O)(=O)NC(=O)NC2CCCCC2)cc1` [Glibenclamide], the excitability is 2.33. To `CC1(C)O[C@@H]2[C@@H](CO[C@@]3(COS(N)(=O)=O)OC(C)(C)O[C@@H]23)O1` [Topiramate] belongs 2; to `CNC(=O)c1ccccc1Sc1ccc2c(/C=C/c3ccccn3)n[nH]c2c1` [Axitinib], 1.48; to `COc1ccc(C[C@@H](C)NC[C@H](O)c2ccc(O)c(NC=O)c2)cc1` [Arformoterol tartrate], 4.62. The figure for `CN1CCN2c3ncccc3Cc3ccccc3C2C1` (stereo not given) [Mirtazapine] is 4.38; for `Cc1cccc(CN2CCN(C(c3ccccc3)c3ccc(Cl)cc3)CC2)c1` (stereo not given) [Meclizine dihydrochloride] it is 8.17. The figure for `CC(C)[C@H]1CC[C@H](C(=O)N[C@H](Cc2ccccc2)C(=O)O)CC1` [Nateglinide] is 2.5; for `CC(C)Nc1cccnc1N1CCN(C(=O)c2cc3cc(NS(C)(=O)=O)ccc3[nH]2)CC1` [Delavirdine mesylate] it is 2.93. Regarding `Cc1ccsc1C(=CCCN1CCC[C@@H](C(=O)O)C1)c1sccc1C` [Tiagabine hydrochloride], the excitability is -6.75. For the compound `COC(c1ccccc1)(c1ccccc1)[C@H](Oc1nc(C)cc(C)n1)C(=O)O` [Ambrisentan], the excitability was -1.02. The figure for `CCCc1nc(C(C)(C)O)c(C(=O)O)n1Cc1ccc(-c2ccccc2-c2nnn[nH]2)cc1` [Olmesartan] is 0.0977. For the compound `NC(=O)c1ncn([C@@H]2O[C@H](CO)[C@@H](O)[C@H]2O)n1` [Ribavirin], the excitability worked out at 3.28.

In the case of `CCN(CC)CCNC(=O)c1c(C)[nH]c(/C=C2\C(=O)Nc3ccc(F)cc32)c1C` [Sunitinib malate], the excitability amounted to 15.8. Turning to `Cc1cn([C@H]2C=C[C@@H](CO)O2)c(=O)[nH]c1=O` [Stavudine], the excitability is 1.32. The figure for `C#C[C@]1(O)CC[C@H]2[C@@H]3CCC4=CC(=O)CC[C@@H]4[C@H]3CC[C@@]21CC` [Levonorgestrel] is 3.64; for `Cc1nc(Nc2ncc(C(=O)Nc3c(C)cccc3Cl)s2)cc(N2CCN(CCO)CC2)n1` [Dasatinib] it is 17.4; for `CN1CCC[C@@H]1CCO[C@](C)(c1ccccc1)c1ccc(Cl)cc1` [Clemastine fumarate] it is 12.9. To `CN(CCOc1ccc(CC2SC(=O)NC2=O)cc1)c1ccccn1` (stereo not given) [Rosiglitazone] belongs 17.9; to `CC(C)C(=O)OCC(=O)[C@@]12O[C@H](C3CCCCC3)O[C@@H]1C[C@H]1[C@@H]3CCC4=CC(=O)C=C[C@]4(C)[C@H]3[C@@H](O)C[C@@]12C` [Ciclesonide], 6.47; to `CCOC(=O)C1=C(COCCN)NC(C)=C(C(=O)OC)C1c1ccccc1Cl` (stereo not given) [Amlodipine besylate], 1.82. To `CN1CC(=O)N2[C@H](c3ccc4c(c3)OCO4)c3[nH]c4ccccc4c3C[C@@H]2C1=O` [Tadalafil] belongs 5.81; to `Nc1nc(Cl)nc2c1ncn2[C@@H]1O[C@H](CO)[C@@H](O)[C@@H]1F` [Clofarabine], 4.52; to `CS(=O)(=O)CCNCc1ccc(-c2ccc3ncnc(Nc4ccc(OCc5cccc(F)c5)c(Cl)c4)c3c2)o1` [Lapatinib], 15.5.

Turning to `CC(=O)O[C@]1(C(C)=O)CC[C@H]2[C@@H]3C=C(C)C4=CC(=O)CC[C@]4(C)[C@H]3CC[C@@]21C` [Megestrol Acetate], the excitability came out at 12.4. The figure for `CCCc1nc2c(C)cc(-c3nc4ccccc4n3C)cc2n1Cc1ccc(-c2ccccc2C(=O)O)cc1` [Telmisartan] is 15.1.

For `O=C(O)CCCc1ccccc1` [Sodium 4-Phenylbutyrate], the excitability was determined as 2.71. To `CC(C)(C(=O)c1cccnc1)c1cccnc1` [Metyrapone] belongs 15.8.

(Values after the supplement of paper PMC9950053.)
